PubChem BioAssay (NCATS)
Inconclusive results are not listed. Unmarked numbers belong to inactive results. Activity calls are given as the source filed them. Calls come from the whole dose curve; as a rule, active = well fitted cell-killing curve with a large enough effect; inconclusive = small, poorly fitted or top-dose-only effect, or effect the other way; inactive = flat fitted curve, though single readings scatter.

System: HeLa
Test: Primary qHTS to identify gynecologic anti-cancer compounds using libraries of approved drugs and bioactive compounds (AID 1345084); note: nearly all actives have a fitted effect of over 55% in size
Conditions: Gynecologic cancer cell panel viability, ATPlite luminescence, 48 h; series mostly up to 57.5 µM; activity change, negative = cytotoxicity: at the top concentration
How it was run: (§1)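 Cell viability after 48 h drug treatment, ATPlite luminescence readout; five doses.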
% is set by controls: 0 for no effect and ±100 for the full control effect; potency is the fitted concentration of half-maximal effect.

SMILES | activity change, negative = cytotoxicity | Potency
CCCCCCCCCCOCC(O)CN (centres undefined) | -25.4% | 
Cc1c(C)n(Cc2ccccc2)c2ccc(C(=O)OCCN(C)C)cc12 | -9.92% | 
COc1ccc(CCN2CCC(Nc3nc4ccccc4n3Cc3ccc(F)cc3)CC2)cc1 |  | 28.2 µM (active)
O=C1OCCN1/N=C/c1ccc([N+](=O)[O-])o1 | -11.6% | 
CCN(CC)CCOC(=O)C(c1ccccc1)C1CCCCC1 (centres undefined) | -5.81% | 
O=C(CCCN1CCC(O)(c2ccc(Br)cc2)CC1)c1ccc(F)cc1 | -0.663% | 
CC(O)(P(=O)(O)O)P(=O)(O)O | 0.0824% | 
CCCCOc1ccc(C(=O)CCN2CCCCC2)cc1 | -7.3% | 
Clc1ccc2c(c1)CCc1cccnc1C2=C1CCNCC1 | -2.55% | 
CCCOC(C(=O)OC1CCN(C)CC1)(c1ccccc1)c1ccccc1 | 11.6% | 
COc1ccc(/C=C/C(=O)c2ccc(OC)cc2OC)cc1 | -1.2% | 
CCOc1ccc(Cc2nccc3cc(OCC)c(OCC)cc23)cc1OCC | -27.1% | 
COC1=CC(=O)C[C@@H](C)[C@]12Oc1c(Cl)c(OC)cc(OC)c1C2=O | -11.2% | 
Oc1c(I)cc(I)c2cccnc12 | 2.4% | 
C[C@H]1C[C@H]2[C@@H]3CCC4=CC(=O)C=C[C@]4(C)[C@@]3(Cl)[C@@H](O)C[C@]2(C)[C@@]1(O)C(=O)CO | 7.22% | 
O=C(COc1ccc(Cl)cc1)N1CCN(Cc2ccc3c(c2)OCO3)CC1 | -19.5% | 
C[C@]12CCC(=O)C=C1[C@@H]1C[C@@H]1[C@H]1[C@@H]3[C@@H]4C[C@@H]4[C@@]4(CCC(=O)O4)[C@@]3(C)CC[C@@H]12 |  | 3.55 µM (active)

SMILES | activity change, negative = cytotoxicity | Potency
CC1=C(C(=O)OC(C)C)C(c2cccc([N+](=O)[O-])c2)C(C(=O)OC2CN(C(c3ccccc3)c3ccccc3)C2)=C(N)N1 (centres undefined) | 1.05% | 
COc1cc2c(cc1OC)C(C(C(=O)N(CCc1ccc(OC)c(OC)c1OC)CCc1ccc(OC)c(OC)c1OC)c1ccccc1)=NCC2 (centres undefined) | -1.01% | 
CCN(CC)CCOc1ccc(C(O)(Cc2ccc(Cl)cc2)c2ccc(C)cc2)cc1 (centres undefined) | -25.6% | 
COCc1c(C(C)C)nc(C(C)C)c(/C=C/[C@@H](O)C[C@@H](O)CC(=O)O)c1-c1ccc(F)cc1 |  | 1.78 µM (active)
COc1cccc2c1C(=O)c1c(O)c3c(c(O)c1C2=O)C[C@@](O)(C(=O)CO)C[C@@H]3O[C@H]1C[C@H](N)[C@H](O)[C@H](C)O1 |  | 22.4 µM (active)
c1ccc(CNCCNCc2ccccc2)cc1 | -4.54% | 
C=C1C[C@H]2[C@@H]3C=C(C)C4=CC(=O)CC[C@]4(C)[C@H]3CC[C@]2(C)[C@@]1(OC(C)=O)C(C)=O | -11.4% | 
CCN(CCCc1ccccc1)CCCc1ccccc1 | -5.04% | 
O=C(CCN1CCC(c2ccccc2)C1)c1ccc2c(c1)OCCO2 (centres undefined) | -1.9% | 
CN(C)CC/C=C1\c2ccccc2Sc2ccc(Cl)cc21 | 0.635% | 
COc1cccc(CCc2ccccc2OCC(CN(C)C)OC(=O)CCC(=O)O)c1 (centres undefined) | 5.21% | 
CN1CCC(=C2c3ccccc3Sc3ccccc32)CC1 | -14.7% | 
CN1CCN(CCCN2c3ccccc3Sc3ccc(S(=O)(=O)N(C)C)cc32)CC1 | -21.1% | 
CC(=O)N/N=C/c1ccc([N+](=O)[O-])o1 | 7.71% | 
CC(=O)c1ccc2c(c1)N(CCCN1CCC(CCO)CC1)c1ccccc1S2 | -1.57% | 
CN(C(=O)CN(CCO)CC(=O)N(C)C(C)(C)Cc1ccccc1)C(C)(C)Cc1ccccc1 | 6.21% | 
CC(C)=CCC1C(=O)N(c2ccccc2)N(c2ccccc2)C1=O | 2.13% | 

System: Hek293T
Test: as above
Conditions: Gynecologic cancer cell panel viability, ATPlite luminescence, 48 h, control line for the selectivity index; series mostly up to 57.5 µM; activity change, negative = cytotoxicity: at the top concentration
How it was run: as §1

SMILES | activity change, negative = cytotoxicity | Potency
CCCCCCCCCCOCC(O)CN (centres undefined) | -3.99% | 
Cc1c(C)n(Cc2ccccc2)c2ccc(C(=O)OCCN(C)C)cc12 | -3.87% | 
O=C1OCCN1/N=C/c1ccc([N+](=O)[O-])o1 | -2.62% | 
CCN(CC)CCOC(=O)C(c1ccccc1)C1CCCCC1 (centres undefined) | -25.3% | 
O=C(CCCN1CCC(O)(c2ccc(Br)cc2)CC1)c1ccc(F)cc1 | -3.92% | 
CC(O)(P(=O)(O)O)P(=O)(O)O | -2.99% | 
Clc1ccc2c(c1)CCc1cccnc1C2=C1CCNCC1 | -21% | 
CCCOC(C(=O)OC1CCN(C)CC1)(c1ccccc1)c1ccccc1 | 1.65% | 
COc1ccc(/C=C/C(=O)c2ccc(OC)cc2OC)cc1 | -14.3% | 
COC1=CC(=O)C[C@@H](C)[C@]12Oc1c(Cl)c(OC)cc(OC)c1C2=O | -15.2% | 
Oc1c(I)cc(I)c2cccnc12 | -12.4% | 
C[C@H]1C[C@H]2[C@@H]3CCC4=CC(=O)C=C[C@]4(C)[C@@]3(Cl)[C@@H](O)C[C@]2(C)[C@@]1(O)C(=O)CO | -0.942% | 
O=C(COc1ccc(Cl)cc1)N1CCN(Cc2ccc3c(c2)OCO3)CC1 | 0% | 
Cc1cccc(C)c1NC(=O)CN1CCN(CCCC(c2ccc(F)cc2)c2ccc(F)cc2)CC1 | -16.6% | 
C[C@]12CCC(=O)C=C1[C@@H]1C[C@@H]1[C@H]1[C@@H]3[C@@H]4C[C@@H]4[C@@]4(CCC(=O)O4)[C@@]3(C)CC[C@@H]12 | -9.89% | 
CC1=C(C(=O)OC(C)C)C(c2cccc([N+](=O)[O-])c2)C(C(=O)OC2CN(C(c3ccccc3)c3ccccc3)C2)=C(N)N1 (centres undefined) | 6.19% | 
COc1cc2c(cc1OC)C(C(C(=O)N(CCc1ccc(OC)c(OC)c1OC)CCc1ccc(OC)c(OC)c1OC)c1ccccc1)=NCC2 (centres undefined) | -4.55% | 
COc1cccc2c1C(=O)c1c(O)c3c(c(O)c1C2=O)C[C@@](O)(C(=O)CO)C[C@@H]3O[C@H]1C[C@H](N)[C@H](O)[C@H](C)O1 |  | 7.94 µM (active)
c1ccc(CNCCNCc2ccccc2)cc1 | -11.2% | 
C=C1C[C@H]2[C@@H]3C=C(C)C4=CC(=O)CC[C@]4(C)[C@H]3CC[C@]2(C)[C@@]1(OC(C)=O)C(C)=O | -6.79% | 
CCN(CCCc1ccccc1)CCCc1ccccc1 | -19.4% | 
O=C(CCN1CCC(c2ccccc2)C1)c1ccc2c(c1)OCCO2 (centres undefined) | -6.48% | 
CN(C)CC/C=C1\c2ccccc2Sc2ccc(Cl)cc21 | -3.71% | 
COc1cccc(CCc2ccccc2OCC(CN(C)C)OC(=O)CCC(=O)O)c1 (centres undefined) | 2.89% | 
CN1CCC(=C2c3ccccc3Sc3ccccc32)CC1 | 10.6% | 
CN1CCN(CCCN2c3ccccc3Sc3ccc(S(=O)(=O)N(C)C)cc32)CC1 | -15.5% | 
CC(=O)N/N=C/c1ccc([N+](=O)[O-])o1 | -2.99% | 
CC(=O)c1ccc2c(c1)N(CCCN1CCC(CCO)CC1)c1ccccc1S2 | -2.26% | 
CN(C(=O)CN(CCO)CC(=O)N(C)C(C)(C)Cc1ccccc1)C(C)(C)Cc1ccccc1 | -3.5% | 
CC(C)=CCC1C(=O)N(c2ccccc2)N(c2ccccc2)C1=O | 1.26% | 
